Test results: PubChem BioAssay (NCATS)
Results filed as inconclusive are left out. A call without a number means that no potency is given here. Activity calls are given as the source filed them. Calls come from the whole dose curve; as a rule, active = well fitted inhibition curve with a large enough effect; inconclusive = small, poorly fitted or top-dose-only effect; inactive = flat fitted curve, though single readings scatter.

Assay: qHTS for Inhibitors of Plasmodium falciparum (7G8) proliferation (AID 504316); note: nearly all actives have a fitted effect of over 65% in size
Conditions: P. falciparum 7G8 in erythrocytes, SYBR Green DNA, 72 h; series mostly up to 6.7 µM
Outline: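 Parasite growth measured as SYBR Green DNA fluorescence (ex 485, em 535 nm) after overnight lysis following 72 h culture at 37 °C, 0.3% parasitemia, 2.5% hematocrit. Values normalized against DMSO and 0.29 uM artemisinin controls, with plate-stack correction.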
Potency is the fitted concentration of half-maximal effect.

| SMILES | Potency |
| --- | --- |
| CC(=O)OC[C@H]1O[C@H](C#CCCCc2ccccc2)C=C[C@H]1OC(C)=O | inactive |
| O=C(NC(CC1=CCCCC1)c1ccc2c(c1)OCO2)C(F)(F)F (centres undefined) | inactive |
| C[C@H]1[C@H](N=[N+]=[N-])[C@H](O)CCO[C@@H]1c1ccccc1 | inactive |
| COC(=O)C1(C)C=C(Nc2ccc(OC)cc2)C(=O)N1c1ccc(OC)cc1 (centres undefined) | inactive |
| COC(=O)CCCC1=CC2=C(c3ccccc3)C(=O)C(C)(OC(=O)C3CCCC3)C(=O)C2=CN1Cc1ccc2c(c1)OCO2 (centres undefined) | inactive |
| CC(C)OC(=O)CC(NC(=O)OC(C)(C)C)c1ccccc1 (centres undefined) | inactive |
| COC[C@H]1O[C@@H]2O[C@@H]1[C@@H](C=Cc1ccccc1)C[C@H]2C | inactive |
| COC(=O)C1=C(C)N(Cc2ccccc2)C(=S)NC1CCc1ccccc1 (centres undefined) | inactive |
| COC(=O)[C@H]1C[C@@]2(CC=C(C)C)C(=O)[C@@](CC=C(C)C)(C(=O)C(C(=O)c3ccccc3)=C2OC)C1(C)C | inactive |
| CC1(OC(=O)C2CCCC2)C(=O)C=C2C=C(c3ccsc3)N(CCN3CCOCC3)C=C2C1=O (centres undefined) | inactive |
| CC(=O)[C@@H]1[C@@H](C)N(Cc2ccccc2)C(=O)N[C@H]1c1ccccc1 | inactive |
| CCN1C(=O)NC(c2ccc(Br)cc2)C(C(C)=O)=C1C (centres undefined) | inactive |
| C#CCCCON=C1C[C@@H](O)[C@H](O)[C@H]2[C@@H]3C(=O)N(c4cccc(Oc5ccccc5)c4)C(=O)[C@@H]3CC[C@@H]12 | inactive |
| COC(=O)C[C@H]1c2ccccc2[C@@H]2C(=C[C@@H](C)[C@H]3C(=O)N(O)C(=O)[C@H]32)N1C(=O)OC | inactive |
| COC(=O)CC=C[C@@H](C)[C@@H](C=NO[C@H](C)c1cn([C@H](CO)Cc2ccccc2)nn1)NS(=O)(=O)c1ccc(C)cc1 | inactive |
| CCOC(=O)CCN1C(=O)[C@@H]2[C@H]3[C@H](O)[C@H](O)CC(=NNC(=O)OCc4ccc(OC)cc4)[C@H]3CC[C@H]2C1=O | inactive |
| CC1(OC(=O)C2CCCC2)C(=O)C=C2C=C(c3ccsc3)N(Cc3ccc4c(c3)OCO4)C=C2C1=O (centres undefined) | inactive |
| COC(=O)c1cc(C(=O)OC)n2c(C)cc3ccccc3c12 | inactive |
| CCOC(=O)CN1C(=O)[C@]2(O[C@H](C)CC3=CCCC32)c2c(Br)cccc21 (some centres undefined) | inactive |
| C=CC1=C2C=C(C3CC3)N(CCN3CCOCC3)C=C2C(=O)C(C)(OC(=O)c2ccco2)C1=O (centres undefined) | inactive |

| SMILES | Potency |
| --- | --- |
| C#CC[C@@]1(C(=O)OC)C=C[C@@H](C)[C@H](c2ccccc2Br)N1C(=O)C(F)(F)F | inactive |
| COC(=O)[C@@H]1C[C@@]23C(=NN=C(SC)C2Nc2ccccc23)N1C(C)=O (some centres undefined) | inactive |
| COc1ccc(COC(=O)NN=C2C[C@@H](O)[C@@H](O)[C@@H]3[C@H]4C(=O)N(Cc5ccccc5)C(=O)[C@@H]4CC[C@@H]23)cc1 | inactive |
| Cc1cc(O)cc(O)c1C(=O)OC1(C)C(=O)C=C2C=C(C=CC(=O)O)OC=C2C1=O (centres undefined) | inactive |
| CCCNC(=O)OC[C@H]1O[C@H](CCON=C2c3cc(OC)ccc3O[C@H](c3cccc(OC)c3)[C@H]2O)C=C[C@H]1Oc1ccc(OC)cc1 | 1690 nM (active) |
| O=S(=O)(CCc1ccccc1)c1ccccc1 | inactive |
| CCOC(=O)OC[C@H]1O[C@H](C#Cc2ccc(C)cc2C)C=C[C@H]1OC(=O)OCC | inactive |
| COC(=O)c1nnc(C(=O)NCc2ccccc2)c2[nH]c3ccccc3c12 | inactive |
| COC(=O)C(=Cc1cc(Br)c(OC)c(Br)c1)C(=O)OC | inactive |
| O[C@@H]1CO[C@@H](C=Cc2ccccc2)[C@H]1OCc1cccc(Br)c1 | inactive |
| CCN1C(=NCC(C)C)N[C@@H](CCc2ccccc2)[C@H](C(=O)OC)[C@H]1C | inactive |
| Cc1cc(O)cc(O)c1C(=O)OC1(C)C(=O)C=C2C=C(C=CCO)OC=C2C1=O (centres undefined) | inactive |
| COc1ccc(OC[C@@H]2CC3[C@@H](CC[C@@H](C)[C@H]3c3ccc(Br)cc3)C(=O)O2)cc1 (some centres undefined) | inactive |
| CCN1C(=O)[C@H]2[C@H]3C(=CC[C@@H]2C1=O)C1(OCCCO1)[C@@H]1O[C@H]1[C@H]3O | inactive |
| O=C1CCCC1C(O)c1ccc2ccccc2c1 (centres undefined) | inactive |
| COC(=O)C(C(=O)OC)C1c2ccccc2C=C(C2CC2)N1C(=O)OC (centres undefined) | inactive |
| COC[C@@H](OC(C)=O)[C@H]1OCc2ccccc2[C@H]1C=Cc1ccccc1 | inactive |
| C=CC1=C2C=C(C3CC3)N(C3CCCCC3)C=C2C(=O)C(C)(OC(=O)c2ccco2)C1=O (centres undefined) | inactive |
| CCCCC1=CC2=C(c3ccco3)C(=O)C(C)(OC(=O)c3ccc(OC)cc3)C(=O)C2=CN1CCc1ccccn1 (centres undefined) | inactive |
